For the first test, the target named is Platelet-derived growth factor receptor beta (Homo sapiens) (UniProt P09619). Particulars: at 10 µM.
Platelet-derived growth factor receptor beta (Homo sapiens), sequence (P09619 whole entry): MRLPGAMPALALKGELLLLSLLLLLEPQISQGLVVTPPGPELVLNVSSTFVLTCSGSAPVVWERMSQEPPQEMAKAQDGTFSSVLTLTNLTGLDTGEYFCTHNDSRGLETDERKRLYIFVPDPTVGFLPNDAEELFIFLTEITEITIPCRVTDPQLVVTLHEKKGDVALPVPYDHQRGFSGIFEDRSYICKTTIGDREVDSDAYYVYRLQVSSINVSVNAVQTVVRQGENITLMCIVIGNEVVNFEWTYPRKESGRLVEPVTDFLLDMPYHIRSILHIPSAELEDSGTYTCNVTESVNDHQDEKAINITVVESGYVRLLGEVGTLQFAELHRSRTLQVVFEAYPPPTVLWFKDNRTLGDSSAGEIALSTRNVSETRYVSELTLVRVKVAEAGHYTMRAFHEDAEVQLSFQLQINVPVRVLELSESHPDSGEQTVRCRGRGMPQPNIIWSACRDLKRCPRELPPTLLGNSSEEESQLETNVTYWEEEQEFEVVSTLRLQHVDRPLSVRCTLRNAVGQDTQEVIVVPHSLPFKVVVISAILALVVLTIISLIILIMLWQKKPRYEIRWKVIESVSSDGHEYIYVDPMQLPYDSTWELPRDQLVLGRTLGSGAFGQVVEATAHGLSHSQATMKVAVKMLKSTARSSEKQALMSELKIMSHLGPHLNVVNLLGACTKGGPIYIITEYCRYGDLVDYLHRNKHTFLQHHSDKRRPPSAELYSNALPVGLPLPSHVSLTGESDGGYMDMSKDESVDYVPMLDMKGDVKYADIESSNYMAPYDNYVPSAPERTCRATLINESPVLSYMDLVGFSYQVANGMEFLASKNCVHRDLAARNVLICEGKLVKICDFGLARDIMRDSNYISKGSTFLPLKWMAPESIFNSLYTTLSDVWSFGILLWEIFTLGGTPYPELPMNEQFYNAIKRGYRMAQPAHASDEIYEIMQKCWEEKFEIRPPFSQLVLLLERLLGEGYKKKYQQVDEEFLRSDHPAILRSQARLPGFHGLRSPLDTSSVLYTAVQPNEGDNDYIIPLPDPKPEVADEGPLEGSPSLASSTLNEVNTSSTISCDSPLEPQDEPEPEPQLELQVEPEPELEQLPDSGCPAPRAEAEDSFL
Consider `CN(C)S(=O)(=O)c1ccc2c(c1)/C(=C/c1cc3c([nH]1)CCCC3)C(=O)N2`, for which the residual activity came to 90%.

As for `COc1ccc2c(c1)c(C1=C(c3c[nH]c4ccccc34)C(=O)NC1=O)cn2CCCN(C)C`, the residual activity is 63%.

For the molecule `O=C1NC(=O)C(c2c[nH]c3ccccc23)=C1c1c[nH]c2ccccc12`, the residual activity was determined as 83%.

As to `O=C(c1cc2cc(O)ccc2[nH]1)c1cc2cc(O)ccc2[nH]1`, the residual activity came to 6%.

The target of the next test is T1, 3-phosphoinositide-dependent protein kinase 1 (Homo sapiens) (UniProt O15530).
T1 sequence (whole entry): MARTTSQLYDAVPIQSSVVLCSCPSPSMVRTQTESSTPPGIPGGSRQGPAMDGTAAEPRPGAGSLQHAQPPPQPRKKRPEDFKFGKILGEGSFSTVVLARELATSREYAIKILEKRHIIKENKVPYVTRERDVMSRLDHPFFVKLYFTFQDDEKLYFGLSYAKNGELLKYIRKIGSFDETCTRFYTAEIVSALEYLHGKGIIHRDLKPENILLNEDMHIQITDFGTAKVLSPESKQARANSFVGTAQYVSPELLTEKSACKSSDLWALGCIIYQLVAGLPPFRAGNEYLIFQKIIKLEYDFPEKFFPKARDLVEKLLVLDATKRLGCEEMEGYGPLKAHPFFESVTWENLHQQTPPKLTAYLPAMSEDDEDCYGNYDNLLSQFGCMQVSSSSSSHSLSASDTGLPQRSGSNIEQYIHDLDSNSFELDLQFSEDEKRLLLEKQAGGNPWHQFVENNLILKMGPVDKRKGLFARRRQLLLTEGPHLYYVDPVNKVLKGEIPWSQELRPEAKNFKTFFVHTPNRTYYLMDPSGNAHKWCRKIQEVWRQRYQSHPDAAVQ
Particulars: at 1 µM.
As for `NC(=O)Nc1sc(-c2ccc(F)cc2)cc1C(N)=O`, the residual activity was found to be 57%.

For the molecule `O=C1Cc2c([nH]c3ccc([N+](=O)[O-])cc23)-c2ccccc2N1`, the residual activity is 45%.

For the molecule `Nc1ncnc2[nH]nc(Nc3ccc(F)cc3)c12`, the residual activity was determined as 92%.

For the molecule `Cn1c2ccccc2c2c3c(c4c5ccccc5n(CCC#N)c4c21)CNC3=O`, the residual activity worked out at 6%.

Consider `COc1cc2c(cc1OC)-c1n[nH]c(Nc3cccc(F)c3)c1C2`, for which the residual activity was found to be 104%.

As to `O=C(CCCc1ccc(-c2ccccc2F)cc1)Nc1ccc(O)cc1`, the residual activity turned out to be 105%.

In the case of `CCCCc1c(-c2ccc(OC)cc2)[nH]c2nccnc12`, the residual activity was found to be 70%.

As to `O=C1NC(=O)c2c1c1c3ccccc3[nH]c1n1cncc21`, the residual activity was determined as 56%.

Consider `CCN(CC)CCNC(=O)c1c(C)[nH]c(/C=C2\C(=O)Nc3ccc(Cl)cc32)c1C`, for which the residual activity was found to be 78%.

As for `CC(C)(C)n1nc(Cc2cccc3ccccc23)c2c(N)ncnc21`, the residual activity is 108%.

As for `Nc1ncnc2c1c(-c1ccc(Oc3ccccc3)cc1)cn2C1CCCC1`, the residual activity was 104%.

`c1ccc(-c2cnc(Nc3ccc(OCCN4CCCC4)cc3)s2)cc1`: the residual activity is 113%.

Consider `COc1ccc2c(c1)c(C1=C(c3c[nH]c4ccccc34)C(=O)NC1=O)cn2CCCN(C)C`, for which the residual activity turned out to be 62%.

As for `CC(C)(C)c1nc2c3ccc(F)cc3c3c(=O)[nH]ccc3c2[nH]1`, the residual activity stood at 3%.

As for `O=C1NC(=O)C(c2c[nH]c3ccccc23)=C1c1c[nH]c2ccccc12`, the residual activity came to 71%.

Regarding `O=C(c1cc2cc(O)ccc2[nH]1)c1cc2cc(O)ccc2[nH]1`, the residual activity stood at 79%.

With `O=C(O)/C=C/c1cc(Br)c(Br)c(Br)c1Br`, the residual activity is 107%.

Another test concerns the target T1, 3-phosphoinositide-dependent protein kinase 1 (Homo sapiens). The following applies: at 10 µM.
Consider `NC(=O)Nc1sc(-c2ccc(F)cc2)cc1C(N)=O`, for which the residual activity came to 17%.

In the case of `O=C1Cc2c([nH]c3ccc([N+](=O)[O-])cc23)-c2ccccc2N1`, the residual activity was determined as 45%.

For `Nc1ncnc2[nH]nc(Nc3ccc(F)cc3)c12`, the residual activity worked out at 40%.

Take `Cn1c2ccccc2c2c3c(c4c5ccccc5n(CCC#N)c4c21)CNC3=O`: the residual activity worked out at 6%.

Regarding `COc1cc2c(cc1OC)-c1n[nH]c(Nc3cccc(F)c3)c1C2`, the residual activity is 106%.

Consider `O=C(CCCc1ccc(-c2ccccc2F)cc1)Nc1ccc(O)cc1`, for which the residual activity was 90%.

Turning to `CCCCc1c(-c2ccc(OC)cc2)[nH]c2nccnc12`, the residual activity was determined as 65%.

Take `O=C1NC(=O)c2c1c1c3ccccc3[nH]c1n1cncc21`: the residual activity was found to be 39%.

On to `CCN(CC)CCNC(=O)c1c(C)[nH]c(/C=C2\C(=O)Nc3ccc(Cl)cc32)c1C`, for which the residual activity came to 39%.

Consider `CC(C)(C)n1nc(Cc2cccc3ccccc23)c2c(N)ncnc21`, for which the residual activity turned out to be 117%.

Regarding `Nc1ncnc2c1c(-c1ccc(Oc3ccccc3)cc1)cn2C1CCCC1`, the residual activity was 95%.

For `c1ccc(-c2cnc(Nc3ccc(OCCN4CCCC4)cc3)s2)cc1`, the residual activity is 114%.

For the molecule `COc1ccc2c(c1)c(C1=C(c3c[nH]c4ccccc34)C(=O)NC1=O)cn2CCCN(C)C`, the residual activity was 14%.

For `CC(C)(C)c1nc2c3ccc(F)cc3c3c(=O)[nH]ccc3c2[nH]1`, the residual activity turned out to be 1%.

For `O=C1NC(=O)C(c2c[nH]c3ccccc23)=C1c1c[nH]c2ccccc12`, the residual activity stood at 18%.

As for `O=C(c1cc2cc(O)ccc2[nH]1)c1cc2cc(O)ccc2[nH]1`, the residual activity came to 23%.

As for `O=C(O)/C=C/c1cc(Br)c(Br)c(Br)c1Br`, the residual activity was determined as 99%.

Take `Nc1ncnc2c1cnn2-c1ccccc1`: the residual activity is 87%.

In the next test the target is cAMP-dependent protein kinase catalytic subunit alpha (Homo sapiens) (UniProt P17612). The following applies: at 1 µM.
With `Oc1cccc(-c2nc(N3CCOCC3)c3oc4ncccc4c3n2)c1`, the residual activity turned out to be 95%.

In the case of `NC(=O)Nc1sc(-c2ccc(F)cc2)cc1C(N)=O`, the residual activity turned out to be 92%.

With `Cn1sc(=O)n(Cc2ccccc2)c1=O`, the residual activity was 91%.

For the molecule `N#C/C(=C\c1ccc(O)c(O)c1)C(=O)NCc1ccccc1`, the residual activity is 76%.

With `O=C1Nc2ccc(Cl)cc2/C1=C/c1cc(Cl)c(O)c(Cl)c1`, the residual activity is 68%.

For `O=C(CCCc1ccc(-c2ccccc2F)cc1)Nc1ccc(O)cc1`, the residual activity is 107%.

On to `CCCCc1c(-c2ccc(OC)cc2)[nH]c2nccnc12`, for which the residual activity turned out to be 86%.

Regarding `O=C1NC(=O)c2c1c1c3ccccc3[nH]c1n1cncc21`, the residual activity amounted to 82%.

In the case of `CCN(CC)CCNC(=O)c1c(C)[nH]c(/C=C2\C(=O)Nc3ccc(Cl)cc32)c1C`, the residual activity is 81%.

In the case of `CC(C)(C)n1nc(Cc2cccc3ccccc23)c2c(N)ncnc21`, the residual activity is 34%.

Take `CCCC(=O)Oc1ccc2[nH]c(C(=O)c3cc4ccccc4[nH]3)cc2c1`: the residual activity turned out to be 88%.

In the case of `Nc1ncnc2c1c(-c1ccc(Oc3ccccc3)cc1)cn2C1CCCC1`, the residual activity was found to be 85%.

As to `COc1cc2nccc(Oc3ccc(NC(=S)NC(=O)c4ccccc4C)cc3)c2cc1OC`, the residual activity amounted to 90%.

Consider `NCCNc1ncc(C(N)=O)c(Nc2cccc(C(F)(F)F)c2)n1`, for which the residual activity came out at 114%.

On to `COc1cc2ncnc(Nc3cccc(Cl)c3)c2cc1OC`, for which the residual activity turned out to be 111%.

In the case of `c1ccc(-c2cnc(Nc3ccc(OCCN4CCCC4)cc3)s2)cc1`, the residual activity was determined as 78%.

As for `O=C(c1ccccc1)c1ccc(N2CCOCC2)cc1O`, the residual activity is 69%.

As to `COc1ccc2c(c1)c(C1=C(c3c[nH]c4ccccc34)C(=O)NC1=O)cn2CCCN(C)C`, the residual activity was 37%.

Consider `COc1ccc(-c2cnc3c(-c4ccsc4)cnn3c2)cc1`, for which the residual activity came to 80%.

Turning to `O=C(c1cc2cc(O)ccc2[nH]1)c1cc2cc(O)ccc2[nH]1`, the residual activity is 74%.

Regarding `O=C(O)/C=C/c1cc(Br)c(Br)c(Br)c1Br`, the residual activity turned out to be 96%.

These data come from ChEMBL document CHEMBL2218924, “A broad activity screen in support of a chemogenomic map for kinase signalling research and drug discovery” (Biochem J, 2013).
